The list is not random: actives were taken first. Their share in the collection is about 3.8%.
Gli-Sufu block – blocks Gli-Sufu signaling in a luciferase reporter; 340,000 tested, 0.74% active; AID 588413; inhibition, % at 5 µM; Sufu-KO-LIGHT fibroblasts, Gli luciferase reporter luminescence;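 active means inhibition above about 55%, limit read from the data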;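 further: 0% = DMSO-treated cells and 100% = wells with medium but no cells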
Mdm2-MdmX inh – disrupts the human Mdm2-MdmX interaction | SaOS-2 split-luciferase Mdm2/MdmX complementation, luminescence | 330,000 tested, 3% active | inhibition, % at 8 µM;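 active means inhibition of at least 50% at 8 µM in the primary screen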
Target sequence (O15151 whole entry, looked up): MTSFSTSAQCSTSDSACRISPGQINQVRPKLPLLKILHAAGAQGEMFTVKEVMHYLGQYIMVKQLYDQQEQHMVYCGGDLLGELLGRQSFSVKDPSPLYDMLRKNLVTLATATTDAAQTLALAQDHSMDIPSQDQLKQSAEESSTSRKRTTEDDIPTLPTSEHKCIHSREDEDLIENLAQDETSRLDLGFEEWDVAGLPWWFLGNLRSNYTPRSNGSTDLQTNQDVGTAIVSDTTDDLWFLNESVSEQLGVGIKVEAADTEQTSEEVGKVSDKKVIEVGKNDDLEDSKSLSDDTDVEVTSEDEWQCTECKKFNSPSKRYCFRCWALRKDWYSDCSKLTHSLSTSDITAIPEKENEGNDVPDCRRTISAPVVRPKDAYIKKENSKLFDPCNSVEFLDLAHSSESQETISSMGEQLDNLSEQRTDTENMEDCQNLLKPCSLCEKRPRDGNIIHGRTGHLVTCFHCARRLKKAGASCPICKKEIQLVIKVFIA
Target sequence (Q00987 whole entry, looked up): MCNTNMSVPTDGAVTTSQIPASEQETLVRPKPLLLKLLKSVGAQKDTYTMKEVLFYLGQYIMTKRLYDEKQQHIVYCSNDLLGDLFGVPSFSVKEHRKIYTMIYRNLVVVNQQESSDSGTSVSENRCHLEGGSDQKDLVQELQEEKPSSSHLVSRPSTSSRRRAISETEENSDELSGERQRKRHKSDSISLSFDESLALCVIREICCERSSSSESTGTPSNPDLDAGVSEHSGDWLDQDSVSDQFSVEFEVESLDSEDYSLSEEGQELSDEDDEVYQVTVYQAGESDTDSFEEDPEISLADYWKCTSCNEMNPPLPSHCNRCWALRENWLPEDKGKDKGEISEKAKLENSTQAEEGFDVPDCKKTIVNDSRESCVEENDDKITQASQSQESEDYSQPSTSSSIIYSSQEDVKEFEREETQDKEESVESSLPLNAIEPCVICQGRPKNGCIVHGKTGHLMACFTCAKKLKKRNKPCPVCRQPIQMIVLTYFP
Jurkat NFkB inh – lowers PMA/ionomycin-induced NF-kB signal in Jurkat cells. PMA/ionomycin-induced NF-kB luciferase reporter, luminescence. inhibition, % at 4 µM. 330,000 tested, 0.53% active; in the data active means inhibition above about 50%
Shn3 inh set2 – inhibitors of Schnurri-3 3'UTR reporter in osteoblasts. Clone20 osteoblast Shn3 3'UTR firefly luciferase, 24 h. inhibition, % at 12.5 µM. 360,000 tested, 0.52% active. AID 588674;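 active means mean inhibition of at least 75% with every replicate also reaching 75%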;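 further: 0% = median of neutral control wells and 100% = pilot-screen positive control compound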
697 NFkB inh – lowers PMA/ionomycin-induced NF-kB signal in 697 B cells. AID 435022. inhibition, % at 4 µM. 697 B-cell NF-kB luciferase reporter, 16 h. 330,000 tested, 0.33% active; in the data active means inhibition above about 35%
Starred values were filed as active, the others as inactive; ? = inconclusive; . = no result given.

SMILES	Gli-Sufu block	Mdm2-MdmX inh	Jurkat NFkB inh	Shn3 inh set2	697 NFkB inh
CCNC(=O)C1(C)CCN(C(=O)c2ccc3ccccc3c2)C1 (centres undefined)	.	.	.	-6	.
Cc1ccccc1CSc1ccc(S(=O)(=O)N2CCCC2)cn1	1	1	5	1	18
CC(NC(=O)CNC(=O)c1ccccc1Br)c1cccs1 (centres undefined)	-7	1	3	-6	29
COc1cccc(-c2nc(NCc3ccco3)c3ccccc3n2)c1O	9	14	-37	4	-17
CC[C@H](C)[C@@H]1NC(=O)[C@@H](CC(C)C)NC(=O)[C@H](C(C)C)NC(=O)[C@H]2CSSC[C@H](NC1=O)C(=O)N2	.	.	.	89*	.
CCN(CC)C(=O)C1CCN(S(=O)(=O)c2ccc3oc4ccccc4c3c2)CC1	34	20	14	86*	-22
Cc1ccc(NN2C(=O)C=C(c3ccc(Cl)cc3)C2=O)cc1	32	32	17	99*	3
Cc1csc2ncnc(N3CCN(S(=O)(=O)c4cccc(C(F)(F)F)c4)CC3)c12	68*	20	5	?	-46
CC(CNC(=O)c1cc(COc2ccc3ncccc3c2)on1)c1ccccc1 (centres undefined)	49	27	38	88*	-29
COc1ccc(NS(=O)(=O)c2ccc(C)c(C(=O)NCCCn3ccnc3)c2)cc1	.	.	.	-5	.
Cn1c(Sc2ccccc2Cl)c(C=O)c2ccccc21	8	24	5	8	23
Cc1cc(O)cc(O)c1/C=N/NC(=O)c1ccc2c(c1)OCCO2	.	.	.	91*	.
O=C(COC(=O)Cc1c[nH]c2ccccc12)Nc1cc(S(=O)(=O)N2CCOCC2)ccc1Cl	-2	17	-4	10	-1
C=CCOC(=O)C1=C(C)N=C2SCCC(=O)N2C1c1cccs1 (centres undefined)	8	8	3	92*	1
CC1=C(C(=O)OCCCBr)C(c2ccc3c(c2)OCO3)NC(=O)N1 (centres undefined)	-4	14	2	-19	20
O=C1C(Cl)=C(N2CCN(c3ccccc3[N+](=O)[O-])CC2)C(=O)c2ccccc21	37	.	.	96*	.
CC(C)CCNc1nc(N)c([N+](=O)[O-])c(N2CCCCCC2)n1	15	3	44	87*	-42
Cc1nc2ccc(NS(=O)(=O)c3cccc([N+](=O)[O-])c3)cc2s1	3	10	-2	49	-15
CC(=NNC(=S)N1CCN(c2ccccn2)CC1)c1nccs1	89*	.	.	85*	.
C[C@@H]1CC=C[C@H]2[C@H]1C(=O)N(Cc1ccccc1)[C@H]2c1cccc([N+](=O)[O-])c1	10	2	9	87*	-33
O=C1C(=C(I)I)c2ccccc2-c2ccccc21	18	.	.	98*	.
CC(=NNC(=S)N1CC2CCC(CC2)C1)c1ccccn1	.	.	.	86*	.
CC(C)(C)c1ccc(C(=O)N/C(N)=N/c2nc3ccccc3o2)cc1	5	18	10	45	-24
NC(=O)c1cc(N2C(=O)C=CC2=O)ccc1Cl	4	-26	6	94*	23
O=C1c2ccccc2C(=O)C12OC2c1ccc(Cl)cc1Cl (centres undefined)	26	.	.	95*	.
SMILES	Gli-Sufu block	Mdm2-MdmX inh	Jurkat NFkB inh	Shn3 inh set2	697 NFkB inh
CC1=NNC(=O)/C1=C\c1cn(-c2ccccc2)nc1-c1ccccc1	6	.	.	97*	.
CCN(CC)CCN(C(=O)CCS(=O)(=O)c1ccccc1)c1nc2cc(OC)c(OC)cc2s1	-3	22	-21	-2	16
CN(CC(=O)Nc1ccc(Cl)cc1F)C1=NS(=O)(=O)c2ccccc21	0	6	-18	-10	-4
CN(CCC#N)C(=O)COC(=O)c1ccccc1C(=O)c1ccc(Cl)c([N+](=O)[O-])c1	11	.	.	7	.
COc1cc(Cl)c(C)cc1NC(=O)COC(=O)c1cc[n+]([O-])cc1	7	-28	-6	2	12
Cc1c(CCOC(=O)C23CC4(C)CC(C)(CC(C)(C4)C2)C3)sc[n+]1CC(=O)c1ccccc1	35	10	-12	90*	-7
CN(C)c1ccc(C=c2c3ccccc3n3c2c2ccccc2[n+]3C)cc1	44	.	.	93*	.
COc1ccc(CCNC(=O)CNCC(c2ccccc2)N(C)C)cc1OC (centres undefined)	1	-22	-15	-1	7
CSc1nc(SCC(N)=O)c2c3c(sc2n1)CN(C)CC3	99*	0	-9	8	-13
COc1ccc([C@H]2N[C@]3(CCCN(Cc4ccc(C(F)(F)F)cc4)C3=O)[C@H]3C(=O)N(Cc4ccccc4)C(=O)[C@@H]23)cc1	.	.	.	9	.
C=C1C(=O)C2=CC1CCC(=O)C1(C)CCC(OC(C)=O)C(C)(C)C1CC2O (centres undefined)	16	.	.	84*	.
CN(c1ccccc1)c1ccc(/C=C/[N+](=O)[O-])cc1	-1	.	.	94*	.
Cc1ccccc1NC(=O)/C=C/c1ccc([N+](=O)[O-])s1	79*	.	.	93*	.
CCOc1cc(C)c(S(=O)(=O)Nc2ccc3cn[nH]c3c2)cc1C	43	31	16	87*	-6
CCN(CC(=O)NCc1cccs1)C(=O)CCC(=O)c1ccc(F)cc1	-23	21	6	-11	0
C[C@@]12C(=O)Nc3ccccc3C(=O)N1[C@H]1c3cc(Cl)ccc3OC[C@@H]1[C@@H]2c1ccccc1	-3	48	9	12	11
Cc1ccc(C(=O)NC(C)C2CC3CCC2C3)c(C)c1 (centres undefined)	-36	2	-25	-32	-23
CC1CCN(c2ccc(NC(=O)c3ccc([N+](=O)[O-])o3)cc2)CC1	25	46	19	91*	-48
CCN(CC)CCSc1nnc2c3ccccc3n(CCc3ccccc3)c2n1	12	-2	10	65	6
COc1ccc(C(=O)N2CCN(Cc3ccccc3)CC2)cc1[N+](=O)[O-]	13	5	12	6	6
COC(=O)[C@]1(C)N[C@H](CN(C)C(=O)c2ccccc2)[C@@H]2C(=O)N(C)C(=O)[C@@H]21	1	4	1	-13	15
O=C(Nc1ccc(S(=O)(=O)N2CCCC2)cc1)c1cnccn1	3	10	2	-7	21
